Sampled rows, rich in hits. Any-hit rate of the full collection: about 6.3%.
TGFb SMAD3 inh = blocks TGF-b signaling; HepG2 CAGA-GFP TGF-b/SMAD3 reporter, GFP fluorescence, 18 h; TGF-beta stimulated, 500 pg/mL final; Potency, µM (titrated, usually from 46.1 µM), usual class: inhibitors; 410,000 compounds, 1.2% hits; note: nearly all actives have a fitted effect of over 65% in size
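Smad-responsive CAGA-GFP expression was quantified in HEPG2 cells exposed to compounds and 500 pg/mL final TGF-beta for 18 h at 37 degrees C; unstimulated wells defined full inhibition.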
ATXN2 expr inh = reduces ATXN2 reporter expression in HEK-293 cells | Potency, µM (series often up to 57 µM), usual class: inhibitors | 360,000 compounds, 0.72% hits | HEK-293 ATXN2-luciferase reporter, luminescence, 24 h; note: nearly all actives have a fitted effect of over 55% in size
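qHTS (up to 57 uM final) was run with 24 h compound exposure of reporter cells at 37 °C. Each well was multiplexed: SteadyGlo luminescence measured ATXN2-luciferase expression after a fluorogenic Gly-Phe-AFC viability readout (25 uM final).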
VP16 counter = inhibits Gal4-VP16 luciferase reporter, ROR gamma counter-screen; Drosophila S2 Gal4-VP16 UAS-luciferase, luminescence, 20 h; Potency, µM (titrated, usually from 53.6 µM), usual class: inhibitors; 310,000 compounds, 3.5% hits;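 note: Gal4-VP16 expression switched on by copper sulfate through the metallothionein promoter; nearly all actives have a fitted effect of over 50% in size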
RORg inh = ROR gamma (mouse) transcription inhibition. Drosophila S2 Gal4-RORgamma UAS-luciferase reporter, 20 h. Potency, µM (doses to about 53.6 µM), usual class: inhibitors. 310,000 compounds, 5.4% hits; note: nearly all actives have a fitted effect of over 60% in size
Target sequence (P51450 whole entry, looked up, the tested form may be a part): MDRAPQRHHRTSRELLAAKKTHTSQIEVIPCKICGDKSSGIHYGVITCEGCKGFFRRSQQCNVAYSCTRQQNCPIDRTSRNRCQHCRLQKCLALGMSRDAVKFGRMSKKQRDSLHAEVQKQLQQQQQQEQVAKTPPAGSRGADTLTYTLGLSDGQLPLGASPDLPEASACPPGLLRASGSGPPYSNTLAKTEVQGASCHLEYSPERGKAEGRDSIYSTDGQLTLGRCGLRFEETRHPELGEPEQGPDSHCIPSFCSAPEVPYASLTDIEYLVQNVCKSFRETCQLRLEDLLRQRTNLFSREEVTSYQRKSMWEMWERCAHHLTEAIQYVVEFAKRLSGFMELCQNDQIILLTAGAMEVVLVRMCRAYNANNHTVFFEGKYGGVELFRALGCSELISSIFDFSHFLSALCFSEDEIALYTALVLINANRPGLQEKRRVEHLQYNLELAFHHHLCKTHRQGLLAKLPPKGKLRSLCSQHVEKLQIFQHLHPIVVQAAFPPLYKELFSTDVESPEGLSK
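Read-out: Photinus luciferase luminescence; inhibitors lower reporter signal. Insect Schneider cells with Gal4-ROR gamma fusion under metallothionein promoter, UAS reporter; 700 uM final copper sulfate induction, 20 hr, ambient temperature.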
ATXN viability = viability counter-screen for ATXN expression inhibitors; S2 cells (HEK-293 line with an ATXN2-luciferase reporter) viability, CellTiter-Fluor protease fluorescence, 24 h; Potency, µM (series often up to 56.7 µM), hits mostly cytotoxic; 400,000 compounds, 0.49% hits; AID 651635; note: nearly all actives have a fitted effect of over 40% in size
HepG2 viability = kills HepG2 cells in TGF-b inhibitor counter-screen. AID 588856. 410,000 compounds, 0.76% hits. HepG2 CAGA-GFP viability, ATP luminescence, 18 h. Potency, µM (doses to about 46.1 µM), actives largely listed as cytotoxic
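HepG2 CAGA-GFP cells (1000/well, DMEM with 1% FBS) received compound, then TGF-beta at 500 pg/mL final, and were incubated 18 hours at 37 degrees C. Viability was read by CellTiter-Glo luminescence. Media-only wells were set as complete cell-killing and DMSO as no toxicity.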
Each line names hits and unclear results; the compound was inactive in the other large screens. Calls come from the whole dose curve; as a rule, active = well fitted curve in the direction sought with a large enough effect; inconclusive = small, poorly fitted or top-dose-only effect, or another doubt; inactive = no such curve, though single readings can be large; an effect the other way counts as inactive or inconclusive.

CCN(c1ccccc1)S(=O)(=O)c1ccc2c(c1)OCCO2	none (no result: VP16 counter, RORg inh)
Cc1cccc(C)c1C(O)c1ncc(-c2ccc(Cl)cc2)[nH]1 (configuration not stated)	none (no result: VP16 counter, RORg inh)
Cc1cc(C)c2c(=O)n(CC(=O)NCCCN3CCOCC3)sc2n1	VP16 counter 5µM, RORg inh 4µM
Fc1cccc2sc(Nc3nnc(-c4ccco4)o3)nc12	TGFb SMAD3 inh inconclusive, RORg inh 0.126µM
Cc1ccc(-c2cc(C(=O)N/N=C\c3cnn(C)c3C)c3ccccc3n2)cc1C	VP16 counter inconclusive, RORg inh 11.2µM
COc1ccc2occ(C(=O)c3ccccc3)c2c1	none
CC(C)CNC(=O)C1(C)CCCN1C(=O)c1ccc2c(c1)CCO2 (configuration not stated)	none (no result: VP16 counter, RORg inh)
O=C(Oc1ccc(OC(=O)C2CCC2)cc1)C1CCC1	VP16 counter 22µM, RORg inh 11µM (no result: ATXN viability)
N#CCCN(C(=O)CCl)c1cccc(Cl)c1	TGFb SMAD3 inh inconclusive, ATXN2 expr inh inconclusive, RORg inh 13µM (no result: ATXN viability)
CCC(=O)NC(=S)Nc1ccc(NC(=O)c2cc3ccccc3o2)c(OC)c1	VP16 counter inconclusive, RORg inh 4.47µM
COc1ccc(C)cc1NC(=O)NC1CC(=O)N(c2ccc3c(c2)OCCO3)C1 (configuration not stated)	HepG2 viability 11µM (no result: ATXN2 expr inh, VP16 counter, RORg inh)
Cc1cccc(N(Cc2cc(=O)[nH]c3ccccc23)C(=O)CCl)c1	VP16 counter inconclusive, RORg inh 18µM, ATXN viability inconclusive (no result: ATXN2 expr inh)
CC(C)CC(N)c1csc(Nc2ccc(C(=O)N(C)Cc3ccccc3)cn2)n1 (configuration not stated)	TGFb SMAD3 inh inconclusive, ATXN2 expr inh 28µM, ATXN viability 28µM (no result: VP16 counter, RORg inh)
COc1ccc(-n2nc([N+](=O)[O-])c(=NCCc3ccc(OC)c(OC)c3)n2O)cc1	HepG2 viability 16µM
COc1ccccc1NC(=S)NNC(=O)c1c(Cl)c(C)nn1C	VP16 counter inconclusive, RORg inh 1.6µM
CC(=O)N1CCc2c(sc3c2c(=O)n(CCc2ccccc2)c(=O)n3CC(=O)Nc2ccc(C)c(F)c2)C1	none (no result: VP16 counter, RORg inh)
Clc1ccc(/C=C\c2nccc3c2[nH]c2ccccc23)cc1	VP16 counter inconclusive, RORg inh 1.6µM (no result: ATXN viability)
CN(CC1CCCO1)S(=O)(=O)c1ccc(C(=O)Nc2nc(-c3ccccn3)cs2)cc1 (configuration not stated)	TGFb SMAD3 inh inconclusive, ATXN2 expr inh inconclusive, VP16 counter 11.2µM, RORg inh 7.94µM, ATXN viability inconclusive
O=C1C2=C(Nc3ccccc3SC2c2ccco2)c2ccccc21 (configuration not stated)	ATXN viability inconclusive
CCN(CC)CC(=O)OCC(=O)[C@@]1(O)CC[C@H]2[C@@H]3CCC4=CC(=O)CC[C@]4(C)[C@H]3[C@@H](O)C[C@@]21C	none (no result: TGFb SMAD3 inh, VP16 counter, RORg inh, HepG2 viability)
Cc1ccsc1CN1CCc2nnc(CCNC(=O)c3ccc(F)cc3)n2CC1	none (no result: TGFb SMAD3 inh, ATXN2 expr inh, VP16 counter, RORg inh, HepG2 viability)
CCCCNC(=O)C1c2ccccc2OCC(=O)N1CCc1ccccc1 (configuration not stated)	none (no result: TGFb SMAD3 inh, VP16 counter, RORg inh, HepG2 viability)
CN(C)CCCNC(=O)/C(=C\c1ccc(-c2ccc(Br)cc2)o1)NC(=O)c1ccccc1	TGFb SMAD3 inh inconclusive, ATXN2 expr inh inconclusive, VP16 counter inconclusive, RORg inh inconclusive, HepG2 viability 11µM
CCS(=O)(=O)Nc1ccc2[nH]c(O)c(C(=Nc3ccc(CN4CCCCC4)cc3)c3ccccc3)c2c1	ATXN2 expr inh 7.7µM (no result: TGFb SMAD3 inh, VP16 counter, RORg inh, ATXN viability, HepG2 viability)
CCOC(=O)c1ccc(-c2ccc(/C=C(\C#N)c3nc4ccc(C)cc4[nH]3)o2)cc1	HepG2 viability 3.16µM (no result: TGFb SMAD3 inh, ATXN2 expr inh, VP16 counter, RORg inh, ATXN viability)
CCN(Cc1ccncc1)Cc1ccc2c(c1)CN(C(=O)c1ccccc1)CCO2	none (no result: TGFb SMAD3 inh, ATXN2 expr inh, VP16 counter, RORg inh, HepG2 viability)
O=c1cc(Br)c(O)c(Br)cc1Br	ATXN viability inconclusive (no result: VP16 counter, RORg inh)

Screening data (PubChem BioAssay)
